Active and inactive are the calls of the source.
Tests used:
[1] = E. coli DRC41 culture turbidity changes, primary screen, E. coli filamentation inducer project, strain DRC41, OD650, 48 h (AID 1152);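 further: E. coli MC1000 strain DRC41 lacking acrAB efflux pump and sulA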; settings: E. coli DRC41 (acrAB sulA), higher = more signal, called active from +8 up or from −8 down
[2] = small-molecule binders of probe aLefty1, primary screen, biochemical, small-molecule microarray, 635/667 nm fluorescence (AID 1153); settings: higher = more signal;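 further: score merges spot fluorescence with signal-to-noise ratio from the scanned slide images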
[3] = PSAC antagonists in infected red cells, primary screen, cell-based, P. falciparum Indochina, OD700, 1 h (AID 1154); settings: P. falciparum Indochina infected RBC osmotic lysis, higher = more signal, called active from +8 up or from −8 down
[4] = PSAC antagonists in infected red cells, primary screen, cell-based, P. falciparum Indochina, OD700, 2 h (AID 1155);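 further: lysis reports solute entry through the parasite surface anion channel PSAC; channel blockers reduce lysis of infected cells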; settings: P. falciparum Indochina infected erythrocytes, osmotic lysis OD700; higher = more signal, called active from +8 up or from −8 down
[5] = osmotic lysis modulators in infected erythrocytes, primary screen, PSAC antagonist project, cell-based, P. falciparum Indochina, OD700, 3 h (AID 1156); settings: higher = more signal, called active from +8 up or from −8 down
[6] = PSAC antagonists in infected red cells, primary screen, cell-based, P. falciparum Indochina, OD700, 18 h (AID 1157); settings: P. falciparum Indochina infected erythrocytes, osmotic lysis OD700, 18 h; higher = more signal, called active from +8 up or from −8 down
[7] = modulators of S6 phosphorylation in cells, primary screen, cell-based, A549, cytoblot, luminescence, serum-stimulated (AID 1158); settings: A549 phospho-S6 cytoblot, 5 h, higher = more signal;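 further: serum-stimulated A549 lung adenocarcinoma cells; signal is phosphorylated S6 detected by cytoblot immunostaining with HRP secondary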
[8] = target: NADPH oxidase 2 (Homo sapiens) (UniProt P04839); test: NOX2-dependent H2O2 signal modulators, primary screen, NOX inhibitor project, cell-based, HEK293-NOX2, PMA-stimulated, Amplex Red fluorescence (AID 1159); settings: 45 min, higher = more signal, called active from +8 up or from −8 down; further: test concentration not given here
NADPH oxidase 2 (Homo sapiens), sequence (P04839 whole entry, looked up): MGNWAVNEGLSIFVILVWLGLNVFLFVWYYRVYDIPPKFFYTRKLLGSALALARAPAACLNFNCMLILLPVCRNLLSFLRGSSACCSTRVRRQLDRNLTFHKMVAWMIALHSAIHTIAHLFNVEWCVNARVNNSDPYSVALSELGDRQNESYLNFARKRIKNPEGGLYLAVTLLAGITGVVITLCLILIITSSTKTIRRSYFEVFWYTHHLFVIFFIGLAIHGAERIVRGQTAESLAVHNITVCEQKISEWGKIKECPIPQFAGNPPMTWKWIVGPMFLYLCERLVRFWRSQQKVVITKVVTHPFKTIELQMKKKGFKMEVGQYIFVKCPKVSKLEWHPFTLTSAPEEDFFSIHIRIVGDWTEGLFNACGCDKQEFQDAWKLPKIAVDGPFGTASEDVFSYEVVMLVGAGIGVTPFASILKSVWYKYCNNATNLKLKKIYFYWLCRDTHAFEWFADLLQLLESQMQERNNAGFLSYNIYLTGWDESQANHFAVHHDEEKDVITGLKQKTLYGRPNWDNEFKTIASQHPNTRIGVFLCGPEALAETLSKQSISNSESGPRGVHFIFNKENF

[9] = target: NADPH oxidase 4 (Homo sapiens) (UniProt Q9NPH5); test: NOX4-dependent H2O2 signal modulators, primary screen, NOX inhibitor project, cell-based, HEK293-NOX4, tetracycline-induced, Amplex Red fluorescence (AID 1160); settings: 45 min, higher = more signal, called active from +8 up or from −8 down
NADPH oxidase 4 (Homo sapiens), sequence (Q9NPH5 whole entry, looked up): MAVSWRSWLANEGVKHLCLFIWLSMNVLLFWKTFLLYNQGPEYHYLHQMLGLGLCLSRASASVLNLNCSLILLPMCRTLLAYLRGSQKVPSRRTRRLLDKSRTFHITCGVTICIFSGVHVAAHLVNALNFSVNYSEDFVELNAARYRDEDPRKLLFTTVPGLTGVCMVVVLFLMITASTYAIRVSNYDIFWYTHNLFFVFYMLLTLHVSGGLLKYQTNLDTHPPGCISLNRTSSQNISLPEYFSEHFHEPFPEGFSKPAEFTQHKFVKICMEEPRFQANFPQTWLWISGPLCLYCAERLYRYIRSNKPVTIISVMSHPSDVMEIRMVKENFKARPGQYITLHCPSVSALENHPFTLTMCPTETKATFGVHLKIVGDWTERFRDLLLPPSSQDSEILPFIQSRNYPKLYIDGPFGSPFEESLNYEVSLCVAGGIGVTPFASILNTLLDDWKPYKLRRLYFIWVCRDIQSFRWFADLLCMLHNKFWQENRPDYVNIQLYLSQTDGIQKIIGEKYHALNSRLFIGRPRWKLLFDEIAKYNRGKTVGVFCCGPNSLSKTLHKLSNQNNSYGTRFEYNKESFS

[10] = target: NADPH oxidase 5 (Homo sapiens) (UniProt Q96PH1); test: NOX5-dependent H2O2 signal modulators, primary screen, NOX inhibitor project, cell-based, HEK293-NOX5, Amplex Red fluorescence (AID 1161); settings: HEK293-NOX5, ionomycin, 45 min, higher = more signal
NADPH oxidase 5 (Homo sapiens), sequence (Q96PH1 whole entry, looked up): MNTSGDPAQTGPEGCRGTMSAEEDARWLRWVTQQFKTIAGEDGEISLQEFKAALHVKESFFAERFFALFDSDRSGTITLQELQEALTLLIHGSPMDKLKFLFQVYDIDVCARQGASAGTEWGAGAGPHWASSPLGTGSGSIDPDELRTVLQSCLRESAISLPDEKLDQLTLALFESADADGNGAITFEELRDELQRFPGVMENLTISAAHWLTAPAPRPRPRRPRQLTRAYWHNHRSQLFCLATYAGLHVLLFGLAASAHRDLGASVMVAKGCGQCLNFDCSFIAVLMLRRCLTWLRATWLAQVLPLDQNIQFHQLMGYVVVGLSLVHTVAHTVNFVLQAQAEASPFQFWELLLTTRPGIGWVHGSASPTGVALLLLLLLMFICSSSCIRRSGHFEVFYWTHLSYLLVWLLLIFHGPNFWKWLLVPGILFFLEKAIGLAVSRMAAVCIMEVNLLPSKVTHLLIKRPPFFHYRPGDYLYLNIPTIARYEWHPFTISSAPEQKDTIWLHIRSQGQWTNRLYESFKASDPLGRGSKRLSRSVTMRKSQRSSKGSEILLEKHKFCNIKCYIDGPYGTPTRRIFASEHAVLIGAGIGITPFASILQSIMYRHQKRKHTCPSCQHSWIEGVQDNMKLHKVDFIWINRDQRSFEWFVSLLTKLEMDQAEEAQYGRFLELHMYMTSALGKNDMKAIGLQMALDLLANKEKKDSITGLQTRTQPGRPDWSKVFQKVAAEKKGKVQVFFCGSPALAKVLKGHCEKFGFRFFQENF

[11] = A549 cell viability effects, profiling panel, calcein-AM fluorescence, 48 h, basal (AID 1162); settings: higher = more signal; further: test concentration not given here
[12] = adipocyte viability effects, profiling panel, cell-based, 3T3-L1 adipocytes, calcein-AM fluorescence, 48 h, basal (AID 1163); settings: 3T3-L1 adipocytes viability, higher = more signal; further: test concentration not given here
[13] = HepG2 cell viability effects, profiling panel, calcein-AM fluorescence, 48 h, basal (AID 1164); settings: higher = more signal; further: test concentration not given here
[14] = MM1S cell viability effects, profiling panel, calcein-AM fluorescence, 48 h, basal (AID 1165); settings: higher = more signal;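 further: viability of MM1S multiple myeloma cells under basal unstimulated conditions; test concentration not given here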
[15] = basal RPMI8226 viability, no added stimulus, profiling panel, cell-based, calcein-AM fluorescence, 48 h, PK04 Diversity Set (AID 1166); settings: RPMI8226 myeloma viability, higher = more signal;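 further: cells grown under basal conditions without added stimulus; test concentration not given here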
[16] = basal HepG2 mitochondrial membrane potential changes, profiling panel, cell-based, JC-1 fluorescence, 24 h, 100 nL compound (AID 1167); settings: higher = more signal; further: test concentration not given here
[17] = basal 3T3-L1 adipocyte mitochondrial potential changes, profiling panel, cell-based, JC-1 fluorescence, 3T3-L1 adipocytes, 24 h, 100 nL compound (AID 1168); settings: JC-1 mitochondrial fluorescence, higher = more signal, called active from +8 up or from −8 down; further: test concentration not given here
[18] = basal RPMI8226 mitochondrial membrane potential changes, profiling panel, cell-based, JC-1 fluorescence, 24 h, 100 nL compound (AID 1169); settings: RPMI8226 myeloma, JC-1 mitochondrial potential fluorescence, higher = more signal; further: test concentration not given here
[19] = basal MM1S mitochondrial membrane potential changes, profiling panel, cell-based, JC-1 fluorescence, 24 h, 100 nL compound (AID 1170); settings: higher = more signal; further: test concentration not given here
[20] = A549 lung cancer cell viability effects, profiling panel, resazurin fluorescence, 24 h, PK04 Diversity Set (AID 1171); settings: higher = more signal, called active from +8 up or from −8 down; further: test concentration not given here

Compound | z-score [1] | composite z-score [2] | z-score [3] | z-score [4] | z-score [5] | z-score [6] | z-score [7] | z-score [8] | z-score [9] | z-score [10] | z-score [11] | z-score [12] | z-score [13] | z-score [14] | z-score [15] | z-score [16] | z-score [17] | z-score [18] | z-score [19] | z-score [20]
CC(C)(C)N1CC=CC23O[C@@H]4C=CCCOC(=O)C4[C@H]2C(=O)N(CCCCCO)[C@@H]3C1=O (stereo not given in full) | 0.499 (inactive) | 0.0919 | 1.03 (inactive) | 0.396 (inactive) | 1.98 (inactive) | 0.159 (inactive) | -0.186 | 1.26 (inactive) | 0.385 (inactive) | 1.75 | -0.415 | 0.231 | 2.16 | 1.87 | 0.227 | 0.705 | 0.18 (inactive) | 0.117 | -0.29 | 0.0951 (inactive)
CC(C)(C)N1C(=O)[C@H]2[C@H]3[C@H](O)[C@H](O)CC(=NOCc4ccccc4)[C@@H]3CC[C@H]2C1=O | 0.831 (inactive) | -0.0162 | 0.464 (inactive) | -1.53 (inactive) | 0.877 (inactive) | -2.27 (inactive) | 0.581 | -1.57 (inactive) | 0.413 (inactive) | 0.791 | 0.366 | 0.218 | 0.586 | -0.0096 | 0.519 | 0.858 | -0.249 (inactive) | 0.701 | -1.01 | -1.58 (inactive)
COc1ccc(COC(=O)NN=C2C[C@@H](O)[C@@H](O)[C@@H]3[C@@H]4C(=O)N(c5ccc(F)cc5F)C(=O)[C@@H]4CC[C@@H]23)cc1 | 0.0009 (inactive) | 0.235 | 5.54 (inactive) | 0.54 (inactive) | 1.15 (inactive) | 0.302 (inactive) | 0.281 | 1.5 (inactive) | -1.98 (inactive) | -1.12 | -0.102 | 0.257 | -0.987 | -0.738 | -0.952 | 0.556 | 0.301 (inactive) | -0.195 | 0.627 | 0.909 (inactive)
C#CCCCON=C1C[C@@H](O)[C@@H](O)[C@@H]2[C@@H]3C(=O)N(CCC(=O)OCC)C(=O)[C@@H]3CC[C@@H]12 | 0.425 (inactive) | 0.309 | 16.5 (active) | 1.47 (inactive) | 0.146 (inactive) | 0.404 (inactive) | 0.194 | -9.69 (active) | 0.556 (inactive) | 0.618 | -0.284 | -0.533 | -0.675 | 0.17 | -0.608 | -1.18 | -1.66 (inactive) | 0.213 | -0.123 | -0.0981 (inactive)
CCCC=C(CCC)[C@@H](NC(=O)c1ccc(-c2ccccc2)cc1)c1ccc(C(=O)OC)cc1 | -1.23 (inactive) | 0.547 | 0.626 (inactive) | 0.453 (inactive) | -0.104 (inactive) | 0.987 (inactive) | 0.692 | -0.0895 (inactive) | 1.13 (inactive) | 1.81 | -1.34 | -1.51 | -0.166 | -0.116 | -1.62 | -3.18 | 0.393 (inactive) | -0.834 | -1.29 | 0.747 (inactive)
CO[C@@H]1COC(=O)CC=C[C@@H](C)[C@H](OC)COC(=O)[C@H](COCc2ccccc2)NC(=O)CC=C[C@H]1C | -0.991 (inactive) | -0.147 | -0.129 (inactive) | 0.151 (inactive) | 0.181 (inactive) | 0.354 (inactive) | 0.354 | -1.79 (inactive) | 0.0385 (inactive) | 0.0539 | -0.0667 | 0.461 | 0.422 | -0.0878 | 0.651 | 0.0535 | -0.303 (inactive) | 0.577 | 0.179 | -0.27 (inactive)
CO[C@@H]1COC(=O)CC=C[C@@H](C)[C@@H]2C=C[C@@H](O)[C@@H](COC(=O)CC=C[C@H]1C)O2 | 0.301 (inactive) | -0.012 | 0.118 (inactive) | -1.35 (inactive) | -1.66 (inactive) | -1.73 (inactive) | 0.805 | -0.0926 (inactive) | 0.492 (inactive) | 0.957 | 0.852 | 0.572 | 1.4 | 0.349 | 1.01 | 1.33 | 0.95 (inactive) | -1.01 | 1.48 | -0.299 (inactive)
C=CCOC(=O)[C@H]1[C@@H]2C(=O)O[C@@H](c3ccccc3)[C@@H](c3ccccc3)N2[C@@H](c2ccc(OCCOC(=O)[C@H]3C[C@H]4C(=O)N[C@@H](Cc5ccccc5)C(=O)N4[C@H]3c3ccc(O)cc3)cc2)[C@]12C(=O)Nc1ccccc12 | 0.561 (inactive) | -0.263 | 2.5 (inactive) | 1.2 (inactive) | -4 (inactive) | 0.988 (inactive) | 0.338 | 1.83 (inactive) | 0.898 (inactive) | 1.44 | -0.794 | 0.689 | 0.642 | 0.0505 | -0.216 | -1.47 | 0.0241 (inactive) | -0.287 | -0.718 | 1.7 (inactive)
CC(C)NC(=O)[C@@]1(C)c2ccccc2C(=O)N(Cc2cc(F)cc(C(F)(F)F)c2)[C@H]1c1ccc(CO)cc1 | 0.0051 (inactive) | -0.21 | 7.03 (inactive) | 0.429 (inactive) | 0.943 (inactive) | 0.0608 (inactive) | -0.191 | 0.162 (inactive) | 0.696 (inactive) | -0.117 | 0.0549 | -0.866 | -0.135 | -0.0517 | 0.223 | 0.863 | -0.327 (inactive) | 0.102 | -0.542 | 0.166 (inactive)
O=C1[C@H]2[C@H]3[C@H](O)[C@H](O)CC(=NO[C@@H]4O[C@H](CO)[C@@H](O)[C@H](O)[C@H]4O)[C@@H]3CC[C@H]2C(=O)N1Cc1ccc2c(c1)OCO2 | -0.161 (inactive) | -0.0016 | 5.54 (inactive) | 0.373 (inactive) | 1.3 (inactive) | 0.404 (inactive) | 0.117 | -0.486 (inactive) | 0.295 (inactive) | -0.163 | -0.575 | 1.13 | -0.874 | -0.778 | -1.06 | 0.221 | -1.34 (inactive) | -0.981 | 0.386 | 0.159 (inactive)
COc1ccccc1CN1C(=O)c2ccccc2[C@@]2(Cc3ccccc3N(C(C)C)C2=O)[C@@H]1c1ccc(CO)cc1 | 1.74 (inactive) | 0.0371 | 0.0937 (inactive) | -0.756 (inactive) | -0.964 (inactive) | -0.876 (inactive) | 1.79 | -0.437 (inactive) | 0.215 (inactive) | 1.04 | 0.212 | 0.423 | 1.29 | -0.19 | 0.931 | 0.881 | 0.576 (inactive) | 0.563 | 0.374 | -1.64 (inactive)
C=C(CCCC)C(=O)CC[C@@H](OC(C)=O)c1cccc(OCCO)c1 | -0.462 (inactive) | -0.101 | 2.82 (inactive) | 1.81 (inactive) | -1.27 (inactive) | 0.822 (inactive) | 0.0149 | -1.14 (inactive) | -1.3 (inactive) | -3.02 | -0.985 | -1.33 | -2.45 | -2.53 | -2.28 | -0.974 | -0.673 (inactive) | 0.452 | -0.238 | -0.713 (inactive)
COCCOC(=O)N1C(=O)[C@@]2(c3cc(C#Cc4ccc(OC)cc4)ccc31)[C@H](C(=O)N1CCN(c3ncccn3)CC1)[C@H]1C(=O)O[C@H](c3ccccc3)[C@H](c3ccccc3)N1[C@@H]2c1ccc(OCCO)cc1 | -0.541 (inactive) | 0.327 | 10.1 (active) | 2.52 (inactive) | 0.493 (inactive) | 1.04 (inactive) | -0.21 | 1.51 (inactive) | 0.337 (inactive) | -0.0992 | -0.758 | 0.717 | 0.0264 | -1.01 | 0.581 | 0.331 | 3.91 (inactive) | -0.453 | -0.885 | -0.212 (inactive)
COc1ccc(O[C@H]2C=C[C@@H](c3ccccc3)O[C@@H]2CON=C[C@@H](C)[C@H](OCc2ccccc2)C(C)C)cc1 | 0.302 (inactive) | -0.246 | 2.08 (inactive) | 0.98 (inactive) | 0.422 (inactive) | 0.319 (inactive) | 0.831 | -0.734 (inactive) | 0.877 (inactive) | -0.165 | 0.688 | -0.106 | 1.7 | 0.553 | -0.903 | 0.46 | 0.732 (inactive) | -0.0803 | -0.486 | -0.463 (inactive)
COc1ccc(-c2nc3c(c4c2C[C@H](C)OC4)CN(CCC(C)C)CC3)cc1 | 0.498 (inactive) | 0.0687 | 1.78 (inactive) | 0.673 (inactive) | 0.511 (inactive) | 0.123 (inactive) | -0.0895 | -0.112 (inactive) | 0.239 (inactive) | 0.684 | 0.537 | -0.49 | 0.443 | 0.508 | -0.234 | 1.7 | -0.613 (inactive) | 0.0911 | -0.685 | -0.0598 (inactive)
CO[C@@H]1COC(=O)CCC[C@@H](C)[C@H](OC)COC(=O)CCC[C@H]1C | -0.665 (inactive) | -0.0933 | 0.553 (inactive) | 0.637 (inactive) | 0.719 (inactive) | 0.49 (inactive) | -0.918 | 0.545 (inactive) | 0.567 (inactive) | 0.031 | -0.378 | -0.465 | -0.125 | -0.197 | 0.239 | -0.075 | -0.996 (inactive) | 0.822 | -0.162 | 0.183 (inactive)
